# From PubChem BioAssay (NCATS)
# Records with an inconclusive call do not appear. Values without a mark were called inactive. The call rests on the fitted dose curve; in most records, active means well fitted activation curve with a large enough effect; inconclusive means small, poorly fitted or top-dose-only effect, or effect the other way; inactive means flat fitted curve, though single readings scatter.
# Experiment: Cellular Toxicity (caspase-3) NIH 3T3 (AID 666);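 further: caspase signal read after 16 h compound exposure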
# Conditions: NIH 3T3 caspase-3 activation, apoptosis/toxicity, 0% DMSO, 100% is 100 µM tamoxifen; series mostly up to 92.2 µM; caspase-3 activation: at the top concentration
# Excerpt: NIH Chemical Genomics Center [NCGC]
# NIH Molecular Libraries Screening Centers Network [MLSCN]
# National Institutes of Environmental Health Sciences [NIEHS]
# National Toxicology Program [NTP]
# We have developed a 1536-well cell-based assay for quantitative high throughput screening (qHTS) against a number of cell lines to determine in vitro caspase 3/7 of small molecules. This particular assay uses the NIH 3T3 cell line which is derived from mouse fibroblasts.
# NCGC Assay Protocol Summary:
# The Caspase-Glo 3/7 assay (Promega) is a homogeneous method to measure caspase-3 and caspase-7 activities in cultured cells. The quantitation of caspase 3/7 activity is based on the cleavage of a peptide-aminoluciferin substrate. After caspase cleaves the substrate the free aminoluciferin is liberated and serves as the substrate of luciferase, which generates the light. The luminescent signal is proportional to amount of caspase 3/7 activity present.
# Using the Caspase-Glo 3/7 assay, the amount of caspase 3/7 activity was measured in the NIH 3T3 cell line with complete culture medium following compound treatment for 16 hours. The assay was performed in opaque white 1536-well plates. In the screen, tamoxifen and doxorubicin were used as positive controls. Library compounds were measured for their ability to cause the activation of caspase 3/7 in the cell line, as reflected by an increase in luminescence signal, in a concentration-dependent manner. Data were normalized to the controls for basal activity (DMSO only) and 100% stimulation (100 uM tamoxifen). AC50 values were determined from concentration-response data modeled with the standard Hill equation.
# qHTS protocol for caspase 3/7 assay in NIH 3T3 cells
# [Step] [Parameter] [Value] [Description]
# 1. Reagent; 5 uL; 1000 NIH 3T3 cells/well
# 2. Time; 5 hr; 37 °C incubation
# 4. Controls; 23 nL; Tamoxifen 0.23 uM to 100 uM & Doxorubicin 7.0 pM to 100 uM
# 5. Time; 16 hr; 37 °C incubation
# 6. Reagent; 5 uL; Caspase-Glo 3/7 reagent
# 7. Time; 20 min; Room Temperature
# 8. Detection; Luminescence; Viewlux plate reader
# Keywords: caspase 3/7, apoptosis, NIH 3T3 cell line, luminescence, NTPHTS, NTPHTS_NCGC, NIEHS, EPA, DSSTox, MLSMR, MLSCN, NIH Roadmap, qHTS, NCGC
row,SMILES,caspase-3 activation [%]
1,O=C(O)c1ccc(Cl)c(Cl)c1,-6.66
2,CC(C=O)Cc1ccc(C(C)(C)C)cc1 (stereo not given),-0.675
3,Nc1ccc(F)cc1F,-2.15
4,NC(=O)c1cccc([N+](=O)[O-])c1,4.22
5,NCCCCCCN,0.687
6,C=CCCCC,2.74
7,CCC(C)(C)OC,-1.6
8,Cc1ccc(C#N)cc1,-1.29
9,O=C(O[C@@H](C(=O)O)[C@@H](OC(=O)c1ccccc1)C(=O)O)c1ccccc1,-0.98
10,Cc1ccc(C)c(O)c1,-0.779
11,NC(=O)c1ccccc1[N+](=O)[O-],-3.21
12,c1ccc2[nH]cnc2c1,1.56
13,CCOCCO,-2.47
14,O=Cc1ccc(Cl)cc1,-2.77
15,CCCCOCCOCCSC#N,-0.224
16,Cc1ccc(Cl)cc1N,-4.07
17,CC(C)(O)C(=O)O,-3
18,ClC/C=C/CCl,-2.33
19,Cc1cccc(Br)c1,-2.26
20,O=Cc1c(Cl)cccc1Cl,6.19

row,SMILES,caspase-3 activation [%]
1,CCCCCCC=O,-0.646
2,O=Cc1ccc(CO)o1,-4.85
3,CCC=O,-0.91
4,CCCCCCC(=O)O,0.00411
5,Nc1nc(-c2ccccc2)cs1,-14.3
6,CC(=O)Nc1ccccc1C,-6.59
7,O=C(O)CNC(=O)c1ccc(CO)o1,-7.26
8,C=C(C)C(=O)OCCCCCCCCCC,2.9
9,CCCCCCCCN,-1.16
10,O=C(O)c1cccc(Cl)c1Cl,2.12
11,C1CCC2OC2C1 (stereo not given),-2.09
12,O=C1CCCCC1,4.75
13,Cc1ccc(Cl)cc1,-1.14
14,Cc1cc(C2(c3cc(C)c(O)cc3C)OS(=O)(=O)c3ccccc32)c(C)cc1O,-0.917
15,Cc1ccc2c(c1[N+](=O)[O-])C(=O)c1ccccc1C2=O,-4.48
16,Cc1cccc(C(=O)O)c1,-17
17,CC(=O)c1ccccc1[N+](=O)[O-],-2.25
18,Cc1ccccc1C=O,2.23
19,O=[N+]([O-])c1cccc(Cl)c1,-5.66
20,CCCC=O,-5.41
